# In PubChem BioAssay:
# A number with no mark means an inactive call. How the calls were made is not given here.
# Target: Pantothenate synthetase (Mycobacterium tuberculosis (strain ATCC 25618 / H37Rv)) (UniProt P9WIL5)
# Experiment: Recombinant Mtb pantothenate synthetase (PanC) inhibitors, coupled enzyme, confirmatory (AID 375);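 further: 0% = full reaction with vehicle and 100% = no enzyme background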
# Settings: coupled enzyme assay; at 10 µM, active compounds read high
# Sequence of Pantothenate synthetase (Mycobacterium tuberculosis (strain ATCC 25618 / H37Rv)) (P9WIL5 whole entry, looked up): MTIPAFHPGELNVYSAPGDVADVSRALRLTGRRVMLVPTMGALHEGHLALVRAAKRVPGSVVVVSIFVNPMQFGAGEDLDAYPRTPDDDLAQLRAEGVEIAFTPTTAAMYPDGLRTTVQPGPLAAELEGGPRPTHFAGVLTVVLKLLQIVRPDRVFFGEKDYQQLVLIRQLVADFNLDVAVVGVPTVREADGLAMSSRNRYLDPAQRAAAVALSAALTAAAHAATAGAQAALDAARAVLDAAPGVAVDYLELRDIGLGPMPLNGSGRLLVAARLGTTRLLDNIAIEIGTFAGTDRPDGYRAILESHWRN
row,SMILES,inhibition
1,Cc1cccc(N2CCN(C(=O)CCn3c(=S)[nH]c4cc5c(cc4c3=O)OCO5)CC2C)c1 (stereo not given),9%
2,O=C(CN1C(=O)CCS(=O)(=O)c2ccccc21)NCc1ccc(F)cc1,3%
3,Cc1cccc(-n2ccnc2SCC(=O)Nc2cc(C)on2)c1,1%
4,CC(O)CN1C(=O)C(CC(=O)Nc2ccc(Cl)cc2)SC1=Nc1ccccc1 (stereo not given),0%
5,CCn1nc(C(=O)OCC(=O)N2CCc3ccccc32)c2ccccc2c1=O,7%
6,CCOC(=O)C1CCN(c2nc3ccccc3nc2C(C#N)C(=O)OC(C)C)CC1 (stereo not given),0%
7,C/C(=N\O)C(C)/[N+]([O-])=C/c1nc(C)c(C)n1O (stereo not given),0%
8,CCOC(=O)C1CCCN(c2c(Nc3ccc(C)c(C)c3)c(=O)c2=O)C1 (stereo not given),2%
9,CCCn1c(C)cc(C(=O)COc2ncnc3sccc23)c1C,4%
10,Cn1nnnc1SCC(=O)Nc1ccccc1-c1ccccc1,2%
11,c1coc(CN(Cc2cccs2)Cc2nnnn2C2CCCCC2)c1,0%
12,Cc1cccc(C(=O)O)c1NC(=O)c1ccc(F)cc1,1%
13,O=C(CC1Oc2ccccc2NC1=O)NCCCN1CCOCC1 (stereo not given),0%
14,O=c1c2ccccc2cnn1-c1nc2ccccc2s1,0%
15,Cc1cc(NC(=O)CSc2nnc(COc3cccc(C)c3C)n2Cc2ccco2)no1,0%
16,OC1(c2cccc(C(F)(F)F)c2)CCNCC1,4%
17,COc1ccc(Cn2nnnc2C(c2cc3cc(C)cc(C)c3[nH]c2=O)N2CCOCC2)cc1 (stereo not given),0%
18,OCCNCC(O)Cn1ccc2ccccc21 (stereo not given),2%
19,O=C(O)CCc1ccc(-c2ccc(F)cc2)n1CC(=O)O,0%
20,CCCCCCn1c(SCCCC)nc2c1c(=O)[nH]c(=O)n2C,4%

row,SMILES,inhibition
1,CCOc1ccc(-c2nc(C#N)c(NCc3ccc4c(c3)OCO4)o2)cc1,3%
2,O=C(Cn1nnc(-c2cc(Cl)ccc2-n2cnnn2)n1)N1CCCc2ccccc21,0%
3,COC(=O)CN(Cc1ccco1)S(=O)(=O)c1ccccc1,1%
4,Clc1ccc2nc(N3CCCCC3)[nH]c2c1,3%
5,CN1CCCN(CC(O)COCc2cccs2)CC1 (stereo not given),0%
6,CCC(C)OC(=O)n1ccc(C(=O)Nc2nccs2)n1 (stereo not given),0%
7,CCOC(=O)N1CCN(C(=O)COc2cc(=O)n(C)c3ccccc23)CC1,0%
8,CC12CN3CC(C)(CN(C1)C3c1ccc(Br)cc1)C2 (stereo not given),0%
9,CCOC(=O)CNC(=O)CSc1nnnn1-c1cc(C)ccc1C,10%
10,O=C(c1ccc(Cl)cc1)N1CCCOC1,4%
11,COc1ccc(CCN(C)CCCC(C#N)(c2ccc(OC)c(OC)c2)C(C)C)cc1OC (stereo not given),0%
12,CC1=CCC2C(=O)N(c3nc(C)cc(C)n3)C(=O)C2C1 (stereo not given),0%
13,CCSc1oc(-c2cccs2)nc1S(=O)(=O)c1ccccc1,4%
14,CCC(=O)Nc1nn(C)c2nc3c(C)cccc3cc12,0%
15,CCN(CC(=O)Nc1c(C(=O)OC)[nH]c2ccccc12)c1ccc2c(c1)OCO2,5%
16,COc1cccc(-c2csc3nnc(SCC(=O)c4ccc(NC(C)=O)cc4)n23)c1,1%
17,CNC(=O)NCCN1CCCC1=O,6%
18,CC(=O)Nc1ccc(S(=O)(=O)Nc2nc3n(n2)C(c2ccccc2)CC(=O)N3)cc1 (stereo not given),0%
19,Cc1nc(SCCC(=O)O)c2ccccc2n1,6%
20,CC(C)(C)C1CCc2c(sc3c2C(=O)NC(c2ccco2)N3)C1 (stereo not given),2%
